Experimental data as given in ChEMBL document CHEMBL1961873, “Compounds: GSK PKIS; Assays: Nanosyn kinase panel” (2012).

What was measured:
[1] = target: Tyrosine-protein kinase SYK (Homo sapiens) (UniProt P43405); conditions: at 1 µM
[2] = target: T1, Tyrosine-protein kinase Tec (Homo sapiens) (UniProt P42680); conditions: at 0.1 µM
T1 sequence (whole entry): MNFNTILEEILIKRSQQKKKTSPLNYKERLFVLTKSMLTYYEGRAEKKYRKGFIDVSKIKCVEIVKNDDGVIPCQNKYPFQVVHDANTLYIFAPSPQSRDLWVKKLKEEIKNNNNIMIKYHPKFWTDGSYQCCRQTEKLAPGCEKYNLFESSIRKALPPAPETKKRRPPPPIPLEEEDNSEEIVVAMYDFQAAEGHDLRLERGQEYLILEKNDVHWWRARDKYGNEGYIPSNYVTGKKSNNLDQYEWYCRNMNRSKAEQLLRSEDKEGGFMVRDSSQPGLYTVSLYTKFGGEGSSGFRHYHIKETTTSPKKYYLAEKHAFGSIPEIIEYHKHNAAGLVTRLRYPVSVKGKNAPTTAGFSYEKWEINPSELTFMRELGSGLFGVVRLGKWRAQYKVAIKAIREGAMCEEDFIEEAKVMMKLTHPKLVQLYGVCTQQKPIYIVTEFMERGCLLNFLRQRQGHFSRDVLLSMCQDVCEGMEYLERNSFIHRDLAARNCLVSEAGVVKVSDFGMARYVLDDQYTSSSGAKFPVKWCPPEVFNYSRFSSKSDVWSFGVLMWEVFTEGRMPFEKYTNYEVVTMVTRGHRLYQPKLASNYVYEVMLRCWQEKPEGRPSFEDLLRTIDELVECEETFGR

[3] = target: T1, Tyrosine-protein kinase Tec (Homo sapiens); conditions: at 1 µM
[4] = target: Angiopoietin-1 receptor (Homo sapiens) (UniProt Q02763); conditions: at 0.1 µM
Chain of Angiopoietin-1 receptor (Homo sapiens) (Q02763 whole entry): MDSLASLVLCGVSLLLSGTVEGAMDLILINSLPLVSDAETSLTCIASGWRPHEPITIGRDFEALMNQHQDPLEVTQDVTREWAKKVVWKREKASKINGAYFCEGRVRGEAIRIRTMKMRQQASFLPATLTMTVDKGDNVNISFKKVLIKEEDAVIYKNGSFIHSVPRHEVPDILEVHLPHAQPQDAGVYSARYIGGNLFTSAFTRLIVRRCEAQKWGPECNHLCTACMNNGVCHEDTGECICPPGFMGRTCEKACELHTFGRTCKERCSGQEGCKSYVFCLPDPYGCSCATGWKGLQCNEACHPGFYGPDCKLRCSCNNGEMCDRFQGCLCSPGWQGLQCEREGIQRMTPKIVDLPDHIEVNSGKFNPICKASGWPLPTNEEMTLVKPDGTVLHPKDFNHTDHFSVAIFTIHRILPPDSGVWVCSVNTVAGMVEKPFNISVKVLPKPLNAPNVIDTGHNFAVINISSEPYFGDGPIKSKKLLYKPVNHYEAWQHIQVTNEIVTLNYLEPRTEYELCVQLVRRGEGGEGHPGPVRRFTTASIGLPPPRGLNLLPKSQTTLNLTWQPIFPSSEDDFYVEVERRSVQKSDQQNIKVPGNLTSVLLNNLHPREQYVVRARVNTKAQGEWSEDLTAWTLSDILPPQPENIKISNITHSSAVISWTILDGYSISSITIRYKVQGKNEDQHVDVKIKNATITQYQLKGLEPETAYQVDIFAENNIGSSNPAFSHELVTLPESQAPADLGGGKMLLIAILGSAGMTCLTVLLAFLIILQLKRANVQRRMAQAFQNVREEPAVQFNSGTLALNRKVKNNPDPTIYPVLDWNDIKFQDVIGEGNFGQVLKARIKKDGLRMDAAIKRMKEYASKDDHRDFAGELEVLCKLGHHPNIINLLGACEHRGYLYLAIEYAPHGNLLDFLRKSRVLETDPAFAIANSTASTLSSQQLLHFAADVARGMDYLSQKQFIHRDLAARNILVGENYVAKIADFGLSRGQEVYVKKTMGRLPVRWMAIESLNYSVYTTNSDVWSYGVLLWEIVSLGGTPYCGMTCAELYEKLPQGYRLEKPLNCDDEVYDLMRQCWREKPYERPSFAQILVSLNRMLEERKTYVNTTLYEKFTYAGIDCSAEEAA

[5] = target: Angiopoietin-1 receptor (Homo sapiens) (UniProt Q02763); conditions: at 1 µM
[6] = target: T2, Non-receptor tyrosine-protein kinase TNK1 (Homo sapiens) (UniProt Q13470); conditions: at 0.1 µM
T2 sequence (whole entry): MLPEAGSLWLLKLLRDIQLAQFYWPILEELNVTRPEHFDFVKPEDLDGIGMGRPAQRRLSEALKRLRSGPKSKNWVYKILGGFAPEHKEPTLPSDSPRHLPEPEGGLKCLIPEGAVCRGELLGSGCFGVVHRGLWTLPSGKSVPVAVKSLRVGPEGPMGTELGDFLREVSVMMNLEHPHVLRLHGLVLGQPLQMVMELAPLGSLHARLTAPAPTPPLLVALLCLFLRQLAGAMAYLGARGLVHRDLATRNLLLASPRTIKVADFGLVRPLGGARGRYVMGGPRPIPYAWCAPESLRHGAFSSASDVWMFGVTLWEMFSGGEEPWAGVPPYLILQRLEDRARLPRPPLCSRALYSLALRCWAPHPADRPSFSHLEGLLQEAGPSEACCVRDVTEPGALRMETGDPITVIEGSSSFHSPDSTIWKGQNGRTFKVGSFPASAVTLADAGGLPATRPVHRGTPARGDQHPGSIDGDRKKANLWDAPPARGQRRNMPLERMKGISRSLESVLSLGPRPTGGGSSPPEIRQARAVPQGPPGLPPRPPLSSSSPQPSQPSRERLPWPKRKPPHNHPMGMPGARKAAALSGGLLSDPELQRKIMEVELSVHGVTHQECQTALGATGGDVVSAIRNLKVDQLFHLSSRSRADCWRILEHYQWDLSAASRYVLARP

[7] = target: T2, Non-receptor tyrosine-protein kinase TNK1 (Homo sapiens); conditions: at 1 µM
[8] = target: Activated CDC42 kinase 1 (Homo sapiens) (UniProt Q07912); conditions: at 0.1 µM
Chain of Activated CDC42 kinase 1 (Homo sapiens) (Q07912 whole entry, looked up): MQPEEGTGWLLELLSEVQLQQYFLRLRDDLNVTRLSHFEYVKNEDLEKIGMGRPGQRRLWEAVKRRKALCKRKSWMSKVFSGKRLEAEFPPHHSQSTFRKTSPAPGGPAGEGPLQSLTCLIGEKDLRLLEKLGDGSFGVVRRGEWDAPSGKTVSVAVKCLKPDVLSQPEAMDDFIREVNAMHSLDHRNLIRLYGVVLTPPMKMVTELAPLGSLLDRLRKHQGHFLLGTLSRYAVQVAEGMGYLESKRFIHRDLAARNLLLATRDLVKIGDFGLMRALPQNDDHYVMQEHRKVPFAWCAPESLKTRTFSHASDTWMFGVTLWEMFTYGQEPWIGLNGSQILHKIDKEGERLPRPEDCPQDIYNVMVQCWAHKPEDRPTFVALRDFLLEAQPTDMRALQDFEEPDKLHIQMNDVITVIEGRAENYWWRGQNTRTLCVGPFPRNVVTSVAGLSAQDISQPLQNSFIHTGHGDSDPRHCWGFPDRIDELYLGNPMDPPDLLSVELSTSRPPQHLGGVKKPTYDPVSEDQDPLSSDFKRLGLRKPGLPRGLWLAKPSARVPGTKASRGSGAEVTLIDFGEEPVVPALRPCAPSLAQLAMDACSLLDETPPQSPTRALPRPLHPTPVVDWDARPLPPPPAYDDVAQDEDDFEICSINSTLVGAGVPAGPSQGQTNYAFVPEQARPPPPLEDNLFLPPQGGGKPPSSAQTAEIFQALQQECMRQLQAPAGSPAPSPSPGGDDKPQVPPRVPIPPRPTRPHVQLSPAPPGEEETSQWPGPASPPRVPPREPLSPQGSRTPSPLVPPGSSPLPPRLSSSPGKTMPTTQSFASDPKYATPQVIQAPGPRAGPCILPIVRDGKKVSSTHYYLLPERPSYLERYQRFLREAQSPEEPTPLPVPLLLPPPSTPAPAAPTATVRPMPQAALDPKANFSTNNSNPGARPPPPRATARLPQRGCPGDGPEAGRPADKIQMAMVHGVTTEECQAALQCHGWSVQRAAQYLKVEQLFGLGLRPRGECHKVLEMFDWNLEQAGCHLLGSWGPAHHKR

[9] = target: Activated CDC42 kinase 1 (Homo sapiens) (UniProt Q07912); conditions: at 1 µM
[10] = target: High affinity nerve growth factor receptor (Homo sapiens) (UniProt P04629); conditions: at 0.1 µM
Chain of High affinity nerve growth factor receptor (Homo sapiens) (P04629 33-796 limits assumed): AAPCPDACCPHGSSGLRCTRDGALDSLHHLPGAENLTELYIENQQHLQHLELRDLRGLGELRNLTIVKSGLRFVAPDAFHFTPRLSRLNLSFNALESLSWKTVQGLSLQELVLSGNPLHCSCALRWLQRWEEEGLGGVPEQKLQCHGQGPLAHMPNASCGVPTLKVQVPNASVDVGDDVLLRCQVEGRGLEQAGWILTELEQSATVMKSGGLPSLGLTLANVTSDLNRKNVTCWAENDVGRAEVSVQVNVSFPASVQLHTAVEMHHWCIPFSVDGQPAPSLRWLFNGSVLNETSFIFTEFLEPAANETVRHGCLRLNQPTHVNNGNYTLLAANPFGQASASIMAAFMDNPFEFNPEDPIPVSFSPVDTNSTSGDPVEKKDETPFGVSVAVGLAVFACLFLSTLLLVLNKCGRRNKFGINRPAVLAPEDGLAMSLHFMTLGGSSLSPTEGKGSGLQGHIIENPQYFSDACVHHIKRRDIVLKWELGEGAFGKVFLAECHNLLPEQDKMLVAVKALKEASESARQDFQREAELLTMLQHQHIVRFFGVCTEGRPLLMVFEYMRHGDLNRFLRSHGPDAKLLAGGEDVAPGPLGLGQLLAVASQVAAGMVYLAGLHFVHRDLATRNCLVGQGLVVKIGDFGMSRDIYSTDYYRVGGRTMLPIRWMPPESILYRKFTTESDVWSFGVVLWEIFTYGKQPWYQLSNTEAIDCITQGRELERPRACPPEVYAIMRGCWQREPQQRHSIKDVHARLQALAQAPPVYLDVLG

[11] = target: High affinity nerve growth factor receptor (Homo sapiens) (UniProt P04629); conditions: at 1 µM
[12] = target: BDNF/NT-3 growth factors receptor (Homo sapiens) (UniProt Q16620); conditions: at 0.1 µM
[13] = target: BDNF/NT-3 growth factors receptor (Homo sapiens) (UniProt Q16620); conditions: at 1 µM
[14] = target: NT-3 growth factor receptor (Homo sapiens) (UniProt Q16288); conditions: at 0.1 µM
Chain of NT-3 growth factor receptor (Homo sapiens) (Q16288 32-839 limits assumed): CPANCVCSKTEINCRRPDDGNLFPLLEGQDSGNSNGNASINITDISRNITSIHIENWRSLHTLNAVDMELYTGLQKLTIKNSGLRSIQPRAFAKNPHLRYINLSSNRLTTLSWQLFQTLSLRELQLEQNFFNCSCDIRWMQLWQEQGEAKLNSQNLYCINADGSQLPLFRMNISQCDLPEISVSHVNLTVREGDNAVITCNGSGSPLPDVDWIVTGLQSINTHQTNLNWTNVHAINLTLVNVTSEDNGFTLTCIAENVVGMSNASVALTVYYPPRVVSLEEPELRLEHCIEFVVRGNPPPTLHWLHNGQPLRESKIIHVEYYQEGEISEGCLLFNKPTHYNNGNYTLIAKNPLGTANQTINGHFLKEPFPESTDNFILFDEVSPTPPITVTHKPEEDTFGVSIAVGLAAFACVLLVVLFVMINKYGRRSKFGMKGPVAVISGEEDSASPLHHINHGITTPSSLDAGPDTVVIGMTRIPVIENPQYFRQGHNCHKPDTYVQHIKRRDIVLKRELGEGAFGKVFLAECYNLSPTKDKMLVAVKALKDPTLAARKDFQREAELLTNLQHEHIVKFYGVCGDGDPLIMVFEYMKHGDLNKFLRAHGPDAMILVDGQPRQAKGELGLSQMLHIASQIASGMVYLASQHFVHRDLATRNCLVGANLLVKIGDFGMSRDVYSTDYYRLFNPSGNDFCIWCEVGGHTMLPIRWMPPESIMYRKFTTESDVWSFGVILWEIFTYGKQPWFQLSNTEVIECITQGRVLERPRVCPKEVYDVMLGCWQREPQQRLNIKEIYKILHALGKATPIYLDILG

[15] = target: NT-3 growth factor receptor (Homo sapiens) (UniProt Q16288); conditions: at 1 µM
[16] = target: T3, Tyrosine-protein kinase TXK (Homo sapiens) (UniProt P42681); conditions: at 0.1 µM
T3 sequence (whole entry): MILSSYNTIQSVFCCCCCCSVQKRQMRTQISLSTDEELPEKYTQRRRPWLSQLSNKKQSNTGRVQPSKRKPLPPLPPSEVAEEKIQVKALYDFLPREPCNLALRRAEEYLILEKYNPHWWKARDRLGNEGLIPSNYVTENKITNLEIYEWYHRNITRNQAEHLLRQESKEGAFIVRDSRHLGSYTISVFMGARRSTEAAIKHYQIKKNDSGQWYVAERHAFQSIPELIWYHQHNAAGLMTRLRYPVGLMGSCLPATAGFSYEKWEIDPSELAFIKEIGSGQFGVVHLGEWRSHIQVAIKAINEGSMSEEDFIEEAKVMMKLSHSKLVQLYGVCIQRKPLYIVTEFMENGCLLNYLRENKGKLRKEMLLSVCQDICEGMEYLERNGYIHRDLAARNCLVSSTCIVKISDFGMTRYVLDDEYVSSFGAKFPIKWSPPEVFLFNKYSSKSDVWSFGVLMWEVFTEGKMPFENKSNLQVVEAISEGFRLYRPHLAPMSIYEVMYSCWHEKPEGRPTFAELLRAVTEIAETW

[17] = target: T3, Tyrosine-protein kinase TXK (Homo sapiens); conditions: at 1 µM
[18] = target: Non-receptor tyrosine-protein kinase TYK2 (Homo sapiens) (UniProt P29597); conditions: at 0.1 µM;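 note: each value is a mean of the inhibition readings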
Chain of Non-receptor tyrosine-protein kinase TYK2 (Homo sapiens) (P29597 whole entry): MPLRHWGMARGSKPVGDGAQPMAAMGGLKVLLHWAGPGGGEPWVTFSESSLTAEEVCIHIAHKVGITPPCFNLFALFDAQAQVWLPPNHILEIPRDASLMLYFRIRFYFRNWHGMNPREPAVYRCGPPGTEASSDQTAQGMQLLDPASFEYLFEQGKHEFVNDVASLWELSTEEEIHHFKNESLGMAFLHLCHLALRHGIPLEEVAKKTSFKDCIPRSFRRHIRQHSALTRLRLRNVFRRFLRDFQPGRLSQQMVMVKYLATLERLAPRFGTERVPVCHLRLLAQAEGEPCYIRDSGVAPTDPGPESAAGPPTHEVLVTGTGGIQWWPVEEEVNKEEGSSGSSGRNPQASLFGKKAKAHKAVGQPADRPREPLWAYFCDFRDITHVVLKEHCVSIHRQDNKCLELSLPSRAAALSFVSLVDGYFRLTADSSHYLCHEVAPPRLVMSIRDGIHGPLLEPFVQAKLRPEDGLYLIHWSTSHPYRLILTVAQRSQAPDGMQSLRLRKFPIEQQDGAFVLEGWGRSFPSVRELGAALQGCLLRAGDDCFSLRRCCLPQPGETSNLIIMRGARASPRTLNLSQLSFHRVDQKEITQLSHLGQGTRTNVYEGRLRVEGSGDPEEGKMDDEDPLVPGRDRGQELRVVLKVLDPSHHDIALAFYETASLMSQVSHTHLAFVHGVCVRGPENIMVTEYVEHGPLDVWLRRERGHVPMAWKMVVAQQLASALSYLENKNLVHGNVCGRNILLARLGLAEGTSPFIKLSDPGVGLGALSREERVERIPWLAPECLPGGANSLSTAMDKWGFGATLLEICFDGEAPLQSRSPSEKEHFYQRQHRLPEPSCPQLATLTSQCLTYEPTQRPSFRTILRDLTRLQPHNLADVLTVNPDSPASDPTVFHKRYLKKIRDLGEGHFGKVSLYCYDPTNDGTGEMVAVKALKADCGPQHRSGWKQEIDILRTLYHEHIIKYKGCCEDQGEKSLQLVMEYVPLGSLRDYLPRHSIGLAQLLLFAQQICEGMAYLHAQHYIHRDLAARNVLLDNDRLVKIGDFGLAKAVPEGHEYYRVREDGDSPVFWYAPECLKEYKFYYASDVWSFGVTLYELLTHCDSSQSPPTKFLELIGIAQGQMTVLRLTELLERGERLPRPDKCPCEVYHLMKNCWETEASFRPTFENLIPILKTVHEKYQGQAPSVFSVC

[19] = target: T4, Dual specificity protein kinase TTK (Homo sapiens) (UniProt P33981); conditions: at 1 µM;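 note: reported figures are mean TTK inhibition at 1 µM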
T4 sequence (whole entry): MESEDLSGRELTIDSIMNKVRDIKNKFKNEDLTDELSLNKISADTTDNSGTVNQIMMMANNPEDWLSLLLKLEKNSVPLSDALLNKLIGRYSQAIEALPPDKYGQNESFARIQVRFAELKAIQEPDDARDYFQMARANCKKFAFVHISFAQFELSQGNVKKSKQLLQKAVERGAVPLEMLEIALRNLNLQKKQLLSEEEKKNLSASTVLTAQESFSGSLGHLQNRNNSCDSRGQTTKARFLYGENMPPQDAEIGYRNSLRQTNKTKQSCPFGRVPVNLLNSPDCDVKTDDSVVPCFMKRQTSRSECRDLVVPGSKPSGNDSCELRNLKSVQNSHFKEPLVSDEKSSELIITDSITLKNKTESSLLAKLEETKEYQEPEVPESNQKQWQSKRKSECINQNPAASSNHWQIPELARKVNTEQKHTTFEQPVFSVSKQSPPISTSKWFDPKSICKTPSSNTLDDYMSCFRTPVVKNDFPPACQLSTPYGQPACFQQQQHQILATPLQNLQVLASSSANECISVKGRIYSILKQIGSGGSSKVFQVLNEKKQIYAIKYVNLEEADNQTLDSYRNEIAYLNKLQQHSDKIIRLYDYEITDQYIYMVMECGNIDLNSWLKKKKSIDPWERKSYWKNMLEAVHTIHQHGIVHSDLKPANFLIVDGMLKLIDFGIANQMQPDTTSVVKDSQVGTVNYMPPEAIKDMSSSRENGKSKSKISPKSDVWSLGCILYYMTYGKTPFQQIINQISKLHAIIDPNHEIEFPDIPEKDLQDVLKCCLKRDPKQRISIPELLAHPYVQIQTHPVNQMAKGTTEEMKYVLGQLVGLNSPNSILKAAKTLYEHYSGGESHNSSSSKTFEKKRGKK

[20] = target: T5, Aurora kinase A (Homo sapiens) (UniProt O14965); conditions: at 0.1 µM;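 note: each reported value is a mean percent inhibition of Aurora-A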
T5 sequence (whole entry): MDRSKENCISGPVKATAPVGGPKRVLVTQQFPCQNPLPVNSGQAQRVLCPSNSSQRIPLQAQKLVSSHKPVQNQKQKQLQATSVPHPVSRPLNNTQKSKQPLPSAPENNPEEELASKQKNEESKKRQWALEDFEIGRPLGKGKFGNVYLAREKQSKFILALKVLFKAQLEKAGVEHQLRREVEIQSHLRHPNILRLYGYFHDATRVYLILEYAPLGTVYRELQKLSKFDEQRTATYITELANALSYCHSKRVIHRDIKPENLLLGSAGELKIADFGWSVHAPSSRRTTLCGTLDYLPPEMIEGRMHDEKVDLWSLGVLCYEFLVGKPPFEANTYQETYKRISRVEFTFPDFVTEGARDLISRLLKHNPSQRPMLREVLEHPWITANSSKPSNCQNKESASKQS

Row | SMILES | inhibition [1] [%] | inhibition [2] [%] | inhibition [3] [%] | inhibition [4] [%] | inhibition [5] [%] | inhibition [6] [%] | inhibition [7] [%] | inhibition [8] [%] | inhibition [9] [%] | inhibition [10] [%] | inhibition [11] [%] | inhibition [12] [%] | inhibition [13] [%] | inhibition [14] [%] | inhibition [15] [%] | inhibition [16] [%] | inhibition [17] [%] | inhibition [18] [%] | inhibition [19] [%] | inhibition [20] [%]
1 | CCc1cccc(NC(=O)Nc2ccc(Oc3ccc4nc(NC(=O)OC)[nH]c4c3)cc2)c1 | -0.99 | 2.07 | 3.91 | 46.2 | 55.7 | 3.34 | 13.8 | -0.42 | 1.35 | 30.8 | 43.7 | 21.4 | 30.7 | 20.4 | 30.3 | 2.03 | 5.13 | -5.85 | 6.45 | 2.16
2 | Fc1cccc(COc2ccc(Nc3ncnc4cc(-c5ccc[nH]5)sc34)cc2Cl)c1 | 2.33 | -0.22 | 3.69 | 2.27 | 8.54 | 1.22 | 1.7 | 0.28 | 0.88 | 2.39 | 2.72 | 2.62 | 0.88 | 2.48 | 2.41 | 2.95 | 9.57 | -1 | 10.7 | -2.74
3 | Cc1nn(C)c2cc(N(C)c3ccnc(Nc4cccc(S(N)(=O)=O)c4)n3)ccc12 | -0.53 | 25.8 | 67.9 | 10.6 | 52.5 | 30 | 80.7 | 0.86 | 10.2 | 2.81 | 6.3 | 2.64 | 11.7 | 2.83 | 12.3 | 53.5 | 79.2 | -1.02 | 26.4 | 20
4 | CC(C)=Cc1cccc2c1/C(=N/Nc1ccc(S(N)(=O)=O)cc1)C(=O)N2 | -2.03 | 2.44 | 10.1 | 0.37 | 3.74 | 9.88 | 65.6 | 0.01 | 2.76 | 6.87 | 51.5 | 22.4 | 75.3 | 23.6 | 77.2 | 3.64 | 12.9 | 3.75 | 51.7 | 25.6
5 | CS(=O)(=O)CCN(CC#N)Cc1ccc(-c2ccc3ncnc(Nc4ccc(OCc5cccc(F)c5)c(Cl)c4)c3c2)o1 | 1.94 | -2.12 | -1.96 | 2.27 | 1.84 | 2.76 | 23.2 | -0.59 | 0.01 | 2.64 | 4.12 | 1.7 | 3.2 | 1.69 | 1.13 | -2.35 | -2.94 | -3.9 | 5.67 | -2.58
6 | CN(C)c1cc2c(Nc3ccc4nc(Cc5ccccc5)[nH]c4c3)ncnc2cn1 | 1.5 | 5.94 | 11.9 | 3.86 | 4.47 | 6.39 | 21 | 1.01 | 4.65 | 4.28 | 3.31 | 3.89 | 2.87 | 3.93 | 4.24 | 8.4 | 13.7 | -8.04 | 32.2 | 3.28
7 | COc1ccc(COc2ccc(Cc3cnc(N)nc3N)cc2OC)cc1 | 0.65 | 1.62 | 2.91 | 2.2 | 8.78 | 0.7 | -8.3 | 2.24 | 3.64 | 32.4 | 50 | 25.7 | 75.4 | – | – | 4.15 | 4.97 | 3.75 | 3.14 | 4.1
8 | NC(=O)c1ccc(-c2nc(-c3ccccn3)c(-c3ccc4c(c3)OCO4)[nH]2)cc1 | 0.21 | 3.16 | 2.63 | 5.33 | 5.38 | 1.36 | -0.98 | 0.29 | 1.03 | 1.52 | 3.43 | 1.54 | 0.41 | 0.44 | 1.77 | 2.18 | 3.28 | -4.13 | 3.14 | 1.85
9 | CC1=C(C(=O)Nc2ccc3[nH]ncc3c2)C(c2ccc3ccccc3c2)CC(=O)N1 (stereo not drawn) | 2.59 | 2.81 | 9.73 | 3.02 | 8.68 | 3.25 | 22.4 | 2.91 | 20.3 | 3.43 | 2.53 | 1.18 | 4.38 | 5.87 | 5.78 | 2.76 | 8.34 | 0.09 | -0.04 | 7.34
10 | NS(=O)(=O)c1cccc(-c2ccc3c(NC(=O)C4CC4)n[nH]c3c2)c1 | 0.39 | -1.67 | -2.6 | 1.65 | 3.55 | -2.18 | 2.91 | -0.31 | 0.27 | 0.7 | 1.21 | 0.07 | 2.04 | 0.11 | 3.65 | -2.48 | -2.41 | 0.42 | 2.12 | -1.3
11 | Nc1nc(-c2ccc3c(c2)C(=Cc2cc(Br)c(O)c(Br)c2)C(=O)N3)cs1 | 0.99 | -1.8 | -1 | -0.24 | 3.72 | 0.05 | 37.1 | -1.13 | -0.19 | 1.01 | 2.45 | 1.16 | 9.18 | 2.62 | 16.6 | -0.27 | 0.27 | 1.72 | -0.27 | -1.16
